The full ranking holds about 16,000 sequences; the median of “Z-score” is about -0.37, and the highest 2% start at about 3.2. Shown is part of a subset that was picked to be rich in the highest values.
test system: RBM10 RRM1-ZnF (GST-tagged construct); experiment: RNAcompete 7-mer binding Z-score; higher = stronger binding preference
Procedure: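 RNAcompete: 20 pmol GST-tagged RBM10 RNA-binding constructs were incubated with a designed RNA pool of about 241,000 sequences up to 41 nt (1.5 nmol) on glutathione beads for 30 min at 4 °C and washed. Bound RNAs were identified by microarray hybridisation. Each RNA 7-mer is scored by a one-sided Z-score of its enrichment, computed over probes that contain the 7-mer within longer pool sequences.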

Sequence	RNAcompete 7-mer binding Z-score
AAAGGUG	3.71
AUCUACA	-0.568
AGGCGCA	0.0528
AGGUAAA	1.82
UCUCCCC	-0.587
GGGGAUC	2.29
UGCGACA	-0.145
GAAGGUA	3.84
GAAGUGU	1.08
UGGAUAG	2.48
GGAGAGG	3.41
CUUGCCU	-0.824
CAUGGGG	2.42
UGAACAC	-0.347
GAAGGUG	4.59
CGAGGUU	0.846
AUGGUAG	2.74
AAAUGGU	2.86
UCUCUUG	-0.714
GAGCGGU	1.72
CAUGGAG	1.48
GUGGGUU	3.11
AGGGAAA	4.7
UUAACGU	-0.324
GUUAGGG	3.73

Sequence	RNAcompete 7-mer binding Z-score
ACGAUUA	-0.366
GAUGGAU	2.6
GGAGUGA	2.38
UCUAAGG	-0.00896
UCAGAUC	-0.604
GUCUUUA	-0.652
CAGGGGG	2.94
GAUGAGG	3.56
GAUAAGG	3.91
UGGUUGA	2.02
UGGGUGA	3.38
CCACUAC	-0.623
UGGGGUC	2.57
UUUGGGU	2.47
AAGGGGG	4.31
AGAGAAG	1.63
AGCAACA	-0.158
AUGAGGC	0.969
AUGGAUA	2.89
UCCAUUA	-0.75
CCAUGGU	0.254
AUCUAAA	-0.451
AGAUGGA	2.97
UUGAGGA	1.14
AUUCCUA	-0.756

Sequence	RNAcompete 7-mer binding Z-score
GUUACGG	0.859
CCGUGCC	-0.532
AGGAGGA	2.25
GCAGGCA	0.495
GUGGUGG	3.9
GUACUGA	0.0138
GGGGGAA	3.15
AAAGGAC	2.39
GGAGGGU	3.97
AGAGCUG	0.163
CGGACGG	1.32
AGAUAGG	2.44
CAUGGGA	1.95
GCGGGGA	3.67
AUGGAAC	1.99
AUCUUAU	-0.863
AUGGGGC	2.81
CACAAAA	-0.581
GCAUUCU	-0.785
UAGGGUG	4.81
AUGGUGC	1.03
GUGGAGU	2.67
AUAGGGU	3.61
GCGGGAG	2.86
GGAUGAG	3.4

Sequence	RNAcompete 7-mer binding Z-score
GGAUUGU	1.22
AUGGGCU	1.6
UGUACUA	-0.415
AGUCUAC	-0.584
GGUAUGU	1.56
AAGGAAA	3.36
GAGGGGG	2.9
AAAGGAG	3.8
AAGGUAA	2.97
AGGGGAU	3.64
GGGCGGU	2.28
GUCUGAC	-0.529
ACUUGCU	-0.74
UUCCAUC	-0.675
UUAGGGU	2.78
AUCCGAU	-0.717
GAGGGAC	2.06
CGAAGGG	2.43
GGAGCGC	1.27
GCGGUGG	2.85
AGUCACG	0.0138
AAAGGGG	4.5
CAGCGCG	-0.324
UGCUAGA	-0.233
AUGCGAG	0.569

Sequence	RNAcompete 7-mer binding Z-score
GAGGAAG	3.26
CUAGGGU	2.25
AAUAGGC	0.192
GUGCUAA	0.153
ACGUGGG	2.43
GGGAGUA	2.53
UUUAGGC	-0.321
CAUAAGG	0.335
CAGCGGG	2.5
AAUCUAA	-0.617
CGAGGGA	2.84
CUAUGGU	-0.116
AUACAAU	-0.539
CCUAAGG	-0.344
GGGUGCA	2.74
GGGGAAA	3.19
UAUUGGC	-0.201
UAGGAAG	1.72
UGUAGGU	1.75
UAUGGCA	0.413
AAUUUCG	-0.607
CAUGGAA	1.1
ACCGUUC	-0.948
UUAGGGA	2.03
AGGGGGG	2.76

Sequence	RNAcompete 7-mer binding Z-score
GCGGGGC	2.47
AUGACGG	1.39
CCGGGUG	1.47
GCCUGCU	-0.724
UCUUGAA	-0.785
CUGCGGC	0.0138
AUACAGU	-0.00571
UCCAGUU	-0.639
GGAUGAA	2.16
UGCGAUA	-0.223
UAGGAGA	1.94
CCAGACC	-0.642
GUCCGAC	-0.662
GCGGUUA	1.32
UUCGUAA	-0.802
GGGCAGG	3.39
CGCAUAC	-0.61
UAUGGAG	1.67
AAGGAGG	4.7
GAGAAUC	0.0593
UCGGGGC	1.65
AUGGGUA	3.54
GGGGUGA	4.16
GGGAUGU	3.21
GGUUUUG	2.03

Sequence	RNAcompete 7-mer binding Z-score
UAGGGGC	2.25
GUGGAAA	2.63
AGGGAUC	1.02
GUCAGCC	-0.448
UUGGGGA	2.82
AAAAGCG	0.378
GCGGUGA	1.2
CCAACAC	-0.5
CAUUCUU	-0.789
UUAUACA	-0.542
UUGGUGG	2.48
GCUAACA	-0.399
GUUGAGG	3.36
CUGGGGU	2.18
UGUAGGG	3.6
ACGGGGA	3.04
UAAGGGC	1.49
AGGGUCA	1.14
AAGGGCU	1.62
AUGGAAG	3.6
CGGUGUG	1.72
GAUGAGU	1.06
UAGGGCU	1.42
CUGGGUA	2.13
CAAUUAA	-0.633

Sequence	RNAcompete 7-mer binding Z-score
AUAGGUG	2.64
AGGUUGG	3.06
UAAUGCA	-0.386
GGGUUAG	4.38
CGGGAGA	1.24
AGGAGGU	2.47
CGGGUAA	1.89
GAGAGGG	2.7
CUAAGAA	-0.331
CCGGGGA	1.27
UACUUUC	-0.974
GGUUAGC	1.12
UGAGGGC	2.27
GCACACU	-0.295
UUUCUUA	-0.727
GUCCGGA	0.0625
CAAGGUG	1.76
UUUUCAU	-0.727
ACAGGGU	2.94
AUGGGGU	3.92
CGGGGUU	2.77
GGCCGAG	0.462
GUUCGAG	-0.00571
UGGAGGC	1.96
CUGGGGA	1.76

Sequence	RNAcompete 7-mer binding Z-score
AGGGUCG	1.41
UCGUACU	-0.539
UGGGGAA	3.66
GCAGGGU	3.43
CGGAGAA	1.36
GUGGGGC	3.52
CUUAGUG	-0.282
AUGGGAC	2.09
GGUAGCC	0.784
GCGUGGG	3.53
UAAGGGA	3.27
UGGAAAG	2.84
UCCUUUG	-0.876
UGACCAC	-0.49
CGGUGGU	1.64
UAGGGGU	3.9
CAAGGGG	2.79
ACGAGGG	3.35
GGGUAUG	4.08
CCAAGAC	-0.646
ACGCCGC	-0.633
GGGAAGU	3
GGAUGGU	3.9
AAACCAA	-0.548
CGCUUAU	-0.649

Sequence	RNAcompete 7-mer binding Z-score
CUAUGGG	1.13
GAACGGG	4.25
GGGGGGG	3.4
AUCGGUG	0.894
ACUAGGA	0.719
ACGGUGG	2.76
AAAGGGA	4.42
UGGGGAG	3.36
CGUCUGC	-0.759
UAAGGGG	3.27
AUUUAAC	-0.561
CGAAUGG	1.29
UUGGGUA	2.33
GUACCAG	-0.035
AGGUGGG	3.76
CGAAGCU	-0.691
AAGGUUU	2.51
AACCGCG	-0.353
AGCGGAA	2.07

— the supplement of paper PMC5499739
